Assay outcomes from PubChem BioAssay.
Shiga inhibitor = A qHTS for Small Molecule Inhibitors of Shiga Toxin; Vero cells, Shiga toxin protein synthesis inhibition reporter; inhibition, % at 38.7 µM; 290,000 compounds, 9.2% hits; AID 2315, 2010; in the data active = inhibition mostly above about 28%, no sharp cut-off; inactive = mostly below about 43%
AMA1-RON2 inh = qHTS for Inhibitors of AMA1-RON; Towards Development of Antimalarial Drug Lead: Primary Screen; AID 720542, 2013; 360,000 compounds, 0.2% hits; Plasmodium falciparum AMA1 (3D7) - RON2 peptide interaction; AlphaScreen AMA1-biotinylated RON2 peptide binding; Potency, µM (titrated, usually from 58.2 µM), usual class: inhibitors; active = well fitted inhibition curve with a large enough effect; inconclusive = small, poorly fitted or top-dose-only effect; inactive = no such curve, though single readings can be large or run the other way; note: nearly all actives have a fitted effect of over 45% in size
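AMA1 (3D7) with his tag at 25 nM final met compounds first, then biotinylated RON2 peptide at 25 nM; detection used donor plus acceptor beads, 10 µg/mL apiece, read by AlphaScreen after 30 min at room temperature.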
LASV entry inh = qHTS for Inhibitors of binding or entry into cells for Lassa Virus; Lassa virus pseudotype entry inhibition, cell reporter; Potency, µM (titrated, usually from 37.9 µM), hits mostly inhibitors; 300,000 compounds, 1.2% hits; AID 540256, 2011; calls by dose curve; tested in HEK293 cells; note: nearly all actives have a fitted effect of over 50% in size
MARV entry inh = qHTS for inhibitors of binding or entry into cells for Marburg Virus. Marburg virus pseudotyped entry inhibition, cell reporter. Potency, µM (series often up to 37.8 µM), usual class: inhibitors. 300,000 compounds, 1.8% hits; calls by dose curve; tested in HEK293 cells
Cycloheximide cs = Cycloheximide Counterscreen for Small Molecule Inhibitors of Shiga Toxin; cell reporter, cycloheximide protein synthesis inhibition counterscreen; max response, %; 300,000 compounds, 12% hits; AID 2314, 2010; in the data active = max response mostly above about 13%, no sharp cut-off; inactive = mostly below about 14%; note: read at 38.3 µM for the half of the compounds with a filed dose
Each line names hits and unclear results; the compound was inactive in the other large screens. The sample as a whole holds a higher share of hits than the screen did.

Cc1ccc(-c2nc(N3CCOCC3)sc2C(=O)N2CCOCC2)cc1	Shiga inhibitor 24
CCn1cc(S(=O)(=O)Nc2ncccn2)cn1	LASV entry inh inconclusive
Nc1nc(NCc2ccco2)nc(N2CCCCC2)c1[N+](=O)[O-]	MARV entry inh 10µM
CCc1ccc(/C=N/NC(=O)c2cc(-c3ccncc3)nc3ccccc23)s1	LASV entry inh inconclusive, MARV entry inh inconclusive
C#Cc1ccc(CN2CCC(C(=O)Nc3ccc(Oc4ccccc4)nc3)CC2)cc1	none (no result: LASV entry inh, MARV entry inh)
O=C(Nc1ccc(Cl)c(Cl)c1)N1CC=CCC1	Shiga inhibitor 86, Cycloheximide cs 33
O=C(N/N=C/c1ccco1)c1ccc2nc[nH]c2c1	none
CCOC(=O)N1CCN(C(=O)c2ccc3c(c2)sc2nc(-c4ccc(OC)cc4)cn23)CC1	MARV entry inh inconclusive, Cycloheximide cs 25
CCc1ccc(-c2cc(C)no2)cc1S(=O)(=O)NCCc1ccccc1	Cycloheximide cs 35 (no result: LASV entry inh, MARV entry inh)
COC(=O)C(=Cc1ccc(OCc2ccc([N+](=O)[O-])cc2)c(OC)c1)C(=O)OC	Shiga inhibitor 42, LASV entry inh inconclusive, MARV entry inh inconclusive, Cycloheximide cs 24
O=C(NCC1CCCO1)c1ccc(N2CCCCC2)nc1 (centres undefined)	Shiga inhibitor 40, Cycloheximide cs 28
O=C(N/N=C/c1cccc([N+](=O)[O-])c1)c1ccccc1-n1cccc1	Shiga inhibitor 27.9, MARV entry inh inconclusive
O=S(=O)(c1ccc(Br)cc1)N1CCCc2ccccc21	MARV entry inh inconclusive, Cycloheximide cs 12
O=C(c1cccc(Cl)c1)N1CCCC(C(=O)N2CCN(c3ccccc3)CC2)C1 (centres undefined)	Shiga inhibitor 50.4, MARV entry inh inconclusive, Cycloheximide cs 24.4
Cc1ccc(-c2csc(N=C(N)N)n2)c(C)c1	Shiga inhibitor 37.2, MARV entry inh inconclusive, Cycloheximide cs 35.6
CCOc1ccc(C2CC(=O)c3c([nH]c(C(=O)OC4CCCCCC4)c3C)C2)cc1 (centres undefined)	none (no result: Shiga inhibitor, AMA1-RON2 inh, Cycloheximide cs)
CCNc1ccccc(-c2ccc3ccccc3n2)c1=O	Shiga inhibitor 134, Cycloheximide cs 41
CCN(CC)c1ccc(N=Cc2ccc([N+](=O)[O-])o2)cc1	Shiga inhibitor 139, AMA1-RON2 inh inconclusive, LASV entry inh inconclusive, MARV entry inh inconclusive, Cycloheximide cs 57
Cc1ccc(C(=O)NNC(=O)Cn2nnc3ccccc32)cc1	Shiga inhibitor 41, LASV entry inh inconclusive, Cycloheximide cs 17
O=C(NNC(=O)C1C2C=CC(C2)C1C(=O)O)c1ccccc1 (centres undefined)	Shiga inhibitor 101, MARV entry inh inconclusive, Cycloheximide cs 39
O=C(Nc1cccnc1)c1ccc(COCC(F)(F)F)cc1	Shiga inhibitor 38, LASV entry inh inconclusive, Cycloheximide cs 12
O=C(CCCN1C(=O)C(c2ccccc2)Oc2cccnc21)Nc1ccccc1Cl (centres undefined)	none
COc1cc2c(cc1NC(=O)c1ccco1)CCCC2	Shiga inhibitor 57, LASV entry inh inconclusive, Cycloheximide cs 52
COc1cc(CCCN2CCNC[C@@H]2Cc2ccc(O)cc2)cc(OC)c1OC	none (no result: Shiga inhibitor, LASV entry inh, MARV entry inh, Cycloheximide cs)
Cc1ccccc1OCc1ccc(-c2nc(C#N)c(N3CCC(C(N)=O)CC3)o2)o1	MARV entry inh inconclusive (no result: Shiga inhibitor, AMA1-RON2 inh, Cycloheximide cs)
COc1ccc(CCNC(=O)C2CCCN(c3nc4c(C)cc(C)cc4s3)C2)cc1OC (centres undefined)	none (no result: Shiga inhibitor, AMA1-RON2 inh, LASV entry inh, Cycloheximide cs)
CC(=O)c1cccc(NC(=O)C(Sc2ncnc3ccccc23)c2ccccc2)c1 (centres undefined)	Cycloheximide cs 8.0
O=C1C(=Cc2ccccc2Cl)CCc2ccccc21	none (no result: Shiga inhibitor, LASV entry inh, MARV entry inh, Cycloheximide cs)
COC(=O)c1cccc(NC(=O)c2ccccc2)c1	Shiga inhibitor 50.3, Cycloheximide cs 29.1 (no result: LASV entry inh, MARV entry inh)
CCc1cccc(N=c2c([N+](=O)[O-])nn(-c3ccc(Cl)cc3)n2O)c1	AMA1-RON2 inh inconclusive, MARV entry inh inconclusive
CCn1cc(CNC(=O)c2c(-c3c(Cl)cccc3Cl)noc2C)c(C)n1	none
O=C(c1ccccc1)c1cc2ccccc2o1	Shiga inhibitor 80, MARV entry inh inconclusive, Cycloheximide cs 38
O=C(Nc1ncc(Cc2cccc(Cl)c2)s1)c1ccc([N+](=O)[O-])cc1	LASV entry inh inconclusive
O=C(COc1ccc(Br)cc1)N1CCOCC1	MARV entry inh inconclusive
Cc1ccc(C(=O)CNc2ccccc2C)cc1	Shiga inhibitor 118, Cycloheximide cs 42
CCN(CC)c1ccc(C(=O)NNC(=O)CCl)cc1	LASV entry inh inconclusive, Cycloheximide cs 31.5
COC(=O)c1sccc1NC(=O)c1ccc(OC)c([N+](=O)[O-])c1	none
Cc1ccc2c(c1)c1c(c(=O)n(-c3cccc(Cl)c3)c(=O)n1C)n2C	none (no result: Shiga inhibitor, AMA1-RON2 inh, MARV entry inh, Cycloheximide cs)
Cc1c2cnn(CC(=O)O)c(=O)c2c(C)n1Cc1ccccc1	none (no result: LASV entry inh, MARV entry inh)
CC(=O)NC(c1ccc(F)c(F)c1)c1nc(-c2cccc(F)c2)cs1 (centres undefined)	none (no result: Shiga inhibitor, LASV entry inh, MARV entry inh, Cycloheximide cs)
O=C(NCC(=O)N1CCN(S(=O)(=O)/C=C/c2ccccc2)CC1)c1ccc(Cl)cc1	none
Cc1ccc2nc(-c3ccc(-c4ccccn4)s3)cn2c1	Shiga inhibitor 69, LASV entry inh inconclusive, MARV entry inh inconclusive, Cycloheximide cs 45
Cc1ccc(C(=O)OCC(=O)NC2CCCCC2)o1	Cycloheximide cs 15
COC(=O)N/N=C/c1ccc(OC(=O)/C=C/c2ccco2)cc1	AMA1-RON2 inh inconclusive
Cc1ccc2[nH]c(=O)c3cc(C(=O)N(CCCOC(C)C)Cc4ccco4)sc3c2c1	MARV entry inh 10µM (no result: LASV entry inh)
COc1ccccc1Oc1ccc2c(c1)C(=O)N(CC1CCCO1)C2=O (centres undefined)	Shiga inhibitor 46, LASV entry inh inconclusive, Cycloheximide cs 37
CCN(CC)S(=O)(=O)c1ccc(NC(=O)COC(=O)CCc2cc(OC)c(OC)c(OC)c2)cc1	MARV entry inh inconclusive
Cc1cccc(NS(=O)(=O)c2ccc(-n3cccn3)cc2)c1C	LASV entry inh inconclusive
O=C(Cc1ccccc1)c1c[nH]c(C(=O)O)c1	none
COc1ccccc1/C=C/C(=O)c1ccc(Cl)cc1	Shiga inhibitor 83, Cycloheximide cs 42
Cc1ccc(S(=O)(=O)N(C)c2ccc(C(=O)N3CCc4ccccc4C3)cc2)cc1	LASV entry inh 11µM, MARV entry inh inconclusive
Cc1ccc(C)c(N/C(N)=N/c2nc(C)cc(C)n2)c1	MARV entry inh inconclusive
Cc1cc(C(=O)CN2C(=O)NC3(CCCc4ccccc43)C2=O)c(C)n1Cc1ccco1 (centres undefined)	none (no result: AMA1-RON2 inh, LASV entry inh)
COc1ccc2[nH]c3c(c2c1)CCn1c-3nc2ccccc2c1=O	Shiga inhibitor 97, MARV entry inh inconclusive, Cycloheximide cs 38
Cc1ccc(NC(=O)c2ccccc2)cc1C	none (no result: Shiga inhibitor, LASV entry inh, MARV entry inh, Cycloheximide cs)
COc1ccc([C@H]2C[C@H](n3cc(COC(=O)c4ccccc4)nn3)[C@@H](O)CN2Cc2cccs2)cc1	MARV entry inh inconclusive (no result: Shiga inhibitor, LASV entry inh, Cycloheximide cs)
Cc1cc(C(=O)CN2C(=O)NC3(CCCc4ccccc43)C2=O)c(C)n1Cc1ccccc1 (centres undefined)	Cycloheximide cs 25
O=C(CSc1ccc(-c2nc3ccccc3[nH]2)cn1)Nc1ccc(S(=O)(=O)N2CCCC2)cc1	Shiga inhibitor 33, Cycloheximide cs 40
CCOc1cc(N(CC)CC)ccc1/C=C(/C#N)c1nc2ccccc2[nH]1	Shiga inhibitor 82, MARV entry inh 13µM, Cycloheximide cs 27
NS(=O)(=O)c1ccc(NC(=O)CSc2ccccc2)cc1	Cycloheximide cs 20 (no result: LASV entry inh, MARV entry inh)
CCOC(=O)c1cnc2c(C(=O)OCC)cnn2c1N	none
